Screening results (PubChem BioAssay)
Most compounds without a hit are left out; they make up all but 2.4% or so of the library.
D2 antag = antagonizes the human D2 dopamine receptor; P14416; HEK293 TREx D2 cells, calcium flux, dopamine EC80; inhibition, % at 10 µM; hit rate 2% among 340,000; in the data active = inhibition above about 30%; inactive = below that, where a call was filed; note: 0% is about no effect
Target sequence (P14416 whole entry, looked up): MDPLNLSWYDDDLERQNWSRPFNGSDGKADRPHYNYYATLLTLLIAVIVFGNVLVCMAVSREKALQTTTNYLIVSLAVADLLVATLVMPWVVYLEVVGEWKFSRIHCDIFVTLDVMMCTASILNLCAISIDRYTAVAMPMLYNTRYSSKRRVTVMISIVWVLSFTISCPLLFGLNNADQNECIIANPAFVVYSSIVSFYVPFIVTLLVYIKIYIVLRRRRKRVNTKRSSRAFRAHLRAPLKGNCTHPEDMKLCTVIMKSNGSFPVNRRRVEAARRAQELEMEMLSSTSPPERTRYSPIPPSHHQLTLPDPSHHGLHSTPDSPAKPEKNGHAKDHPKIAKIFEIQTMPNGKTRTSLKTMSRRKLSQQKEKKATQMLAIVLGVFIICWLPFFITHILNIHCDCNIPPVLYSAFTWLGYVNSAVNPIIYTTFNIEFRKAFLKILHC
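In this primary screen, negative modulation is detected by tracking calcium flux after an EC80 dopamine challenge in inducible HEK293 T-REx D2 cells preexposed to test compound for 180 s.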
B2AR arrestin = agonists driving beta-arrestin recruitment to human beta2-adrenergic receptor | P07550 | beta-arrestin recruitment to beta2AR, cell-based reporter | Potency, µM (top dose mostly 46.1 µM), for the others: at the highest dose activation, usual class: activators | hit rate 0.02% among 330,000; active = well fitted activation curve with a large enough effect; inconclusive = small, poorly fitted or top-dose-only effect;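 note: potency is the fitted concentration of half-maximal effect; 0% = DMSO controls and full agonism = EC100 isoproterenol or metaproterenol; nearly all actives have a fitted effect of over 65% in size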
D2 ag-1 = agonists of human D2 dopamine receptor (beta-arrestin); DiscoveRx PathHunter D2 beta-arrestin, luminescence, 90 min; 100% = 57 uM dopamine signal; activation, % (test concentration not listed); hit rate 0.084% among 360,000; in the data active = activation above about 40%; inconclusive = between about 15% and that limit
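Agonist mode: compounds alone added to overnight-plated D2 PathHunter cells for 90 min at 37 C, with 57 uM final dopamine (EC100) defining full response. Beta-arrestin recruitment detected by chemiluminescent reagent, read after 1 h at ambient temperature.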
D2 ag-2 = D2 dopamine receptor (human) agonism | P14416 | hit rate 0.53% among 340,000 | HEK293 T-REx D2 cells, calcium flux agonist mode | activation, % at 2 µM;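 active = activation over 3 SD above normal in the single-dose calcium agonist read, cut at about 30% in these data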; note: 0% is about no effect
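Calcium-flux readout, 1 cycle/sec over 180 s following compound pin transfer, in inducible HEK293 Trex D2 cells (force-coupled); dopamine controls included. Positive calcium responses during this window marked compounds as potential agonists.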
D2 PAM-1 = human D2 receptor positive allosteric modulation. DiscoveRx D2 beta-arrestin cells, luminescence, 90 min; 100% = 57 uM dopamine signal. potentiation, % (concentration not given with the values). hit rate 0.23% among 360,000. AID 624464; in the data active = potentiation above about 50%; inconclusive = mostly about 30% to 49%
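D2 cells co-treated with compound plus 50 nM dopamine (EC20) for 90 min at 37 deg C to detect potentiation. Beta-arrestin recruitment was read as enzyme-fragment luminescence after 1 h at ambient temperature. Full response was set by 57 uM dopamine.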
D2 PAM-2 = positive allosteric modulators of human D2 dopamine receptor; P14416; HEK293 T-REx D2, calcium flux, EC20 dopamine potentiation; hit rate 0.34% among 340,000; potentiation, % at 10 µM;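 active = potentiation over 3 SD above the plate norm, cut at about 30% in these data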; note: 0% is about no effect
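Tetracycline-induced Hek293 Trex D2 cells, force-coupled to calcium, loaded with no-wash calcium dye. Compound added with 180 s kinetic read for agonism, then EC20 dopamine and a further 180 s read for potentiation.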
Active calls of the source: *; ? = inconclusive; . = not tested or not shown.

SMILES	D2 antag	B2AR arrestin	D2 ag-1	D2 ag-2	D2 PAM-1	D2 PAM-2
CC1=CS/C(=C(/C#N)C(=O)N2CCCCC2)N1c1ccccc1	-24	0%	-1	0	14	3
O=C1/C(=C/c2ccc(N3CCCC3)cc2)NC(=S)N1C1CC1	-20	-1%	-1	48*	-16	-12
Cc1ccc(-n2c(SCC(=O)c3c(N)n(C)c(=O)n(C)c3=O)nc3sc4c(c3c2=O)CCCC4)c(C)c1	-4	0%	-2	1	-17	4
COc1cccc(/C=C2\N=C(C3CCCCC3)OC2=O)c1OC	2	0%	0	0	-4	45*
CC(Cc1ccc(Cl)cc1)N1CCC(n2nccc2NC(=O)C2CCCC2)CC1 (centres undefined)	31*	0%	-1	1	-7	-14
COC(=O)c1ccc(N2NC(=O)/C(=C/c3ccc(-c4ccc(Cl)c(C(=O)O)c4)o3)C2=O)cc1	-5	0%	-3	-1	-7	-1
CN(C)S(=O)(=O)c1ccc(-c2csc(N/N=C/c3ccc(O)cc3)n2)cc1	-8	-1%	?	0	57*	1
Cc1ccc(S(=O)(=O)N2CCC(C(=O)N3CC(C)OC(C)C3)CC2)cc1 (centres undefined)	50*	-1%	-4	-1	-12	2
COc1cc(NC(=S)NNC(=O)C(C)(C)O)cc(OC)c1	-15	0%	-6	1	-5	3
COc1ccc2c(C)cc(SCC#N)nc2c1	13	0%	1	0	-5	9
CC(C)(C)NC(=S)N1CCC(C(=O)c2ccc(Cl)cc2)CC1	10	0%	2	2	-20	0
COc1ccc(N2CCN(C(=O)CSc3nnnn3C3CC3)CC2)cc1	32*	0%	-1	1	-2	-15
O=C(NC1CCN(Cc2ccccc2)CC1)C12CC3CC(CC(C3)C1)C2	32*	0%	-2	1	-16	-29
Cc1ccc(CC(=O)Nc2ccc(F)c([N+](=O)[O-])c2)cc1C	42*	0%	-3	2	-9	-8
COc1cc(OC)cc(C(=O)N2CCN(C3CCCCC3)CC2)c1	-3	-1%	-2	0	-8	5
Cc1ccc(S(=O)(=O)N(C)C)cc1NC(=S)N1CCc2ccccc21	55*	0%	-6	2	-29	-28
CCc1nnc(NC(=O)C2CCCN(c3nc(C)cc(C)n3)C2)s1 (centres undefined)	0	0%	-2	3	3	11
Cc1ccc(NC2=C/C(=N/S(=O)(=O)c3cccs3)c3ccccc3C2=O)cc1C	-6	-1%	?	1	76*	0
Cc1cc(C)n(CC(=O)O)n1	-21	3%	-4	0	5	12
CCOc1ccc(CNCCCSc2ncccn2)cc1OC	.	0%	-1	.	6	.
Cc1ccc([N+](=O)[O-])cc1NCC(=O)NN	-22	0%	-3	2	-1	10
O=C(CCn1c(=O)c2ccccc2n(CC(=O)NCCC2=CCCCC2)c1=O)NCc1ccco1	0	0%	-2	2	-4	.
O=C(O)C1CC=CCC1C(=O)NCc1ccccc1 (centres undefined)	0	0%	0	0	-2	-1
O=C(NCCCN1CCOCC1)c1cccc(S(=O)(=O)N2CCOCC2)c1	6	0%	-7	0	-12	-2
Cc1ccc(-c2onc3ccc(C=O)cc23)cc1	2	-1%	10	-1	59*	0
SMILES	D2 antag	B2AR arrestin	D2 ag-1	D2 ag-2	D2 PAM-1	D2 PAM-2
Fc1ccc(N=c2ssnc2Cl)c(F)c1	2	0%	6	1	-7	14
CC(=O)Nc1cc2c(nc1C)nc(C)n2Cc1ccc(Br)cc1	0	0%	-5	0	-42	4
CCOc1cccc(-c2c(C(=O)N/N=C/c3cccs3)nnn2-c2nonc2N)c1	32*	-1%	-1	9	-6	14
Cc1ccc(NC(=O)COc2cccc(C)c2C)cc1S(=O)(=O)N1CCCCCC1	-5	0%	0	0	-21	4
Cc1ccc(C(=O)NC(=S)Nc2cccc(NC(=O)c3ccccc3)c2)cc1[N+](=O)[O-]	.	0%	-9	.	-34	.
Nc1nc2c(s1)CCCCCCCCCC2	6	0%	0	0	1	6
Cc1cc(=O)oc2cc(NC(=O)C(C)Oc3ccc(F)cc3)ccc12 (centres undefined)	35*	0%	-3	0	-33	0
CC(=O)Nc1ccc(C(=O)COC(=O)c2cccs2)c(F)c1	35*	1%	-2	0	3	1
CCNC(=O)C1(C)CCN(C(=O)c2cc(C)oc2C)C1 (centres undefined)	.	.	-5	.	-3	.
CC(=O)NC12CC3CC(C1)CC(C(=O)OCC(=O)Nc1c(F)cccc1F)(C3)C2	37*	0%	1	0	-7	-6
Nc1ccc2oc(-c3ccccn3)nc2c1	-3	0%	-3	0	0	50*
NC(CC(=O)NC(c1ccccc1)(c1ccccc1)c1ccccc1)C(=O)O (centres undefined)	-3	0%	-5	1	-5	37*
CN(C)c1ccc(/C=C/C(=O)c2cccnc2)cc1	-12	0%	0	59*	-7	-9
Cc1cc(C)c2[nH]c(=O)c(C(c3nnnn3CC3CCCO3)N3CCC(C)CC3)cc2c1 (centres undefined)	37*	0%	-2	0	-26	1
CCOc1ccc(CC(=O)OCN2C(=O)c3ccccc3C2=O)cc1	2	0%	0	-1	-12	30*
CCN(CC)CCn1c(NCc2ccc3c(c2)OCO3)nc2ccccc21	33*	0%	-1	1	-10	-20
COC(=O)CSc1nc2ccccc2nc1SCC(=O)OC	-7	-1%	0	1	-12	31*
COc1ccc(Cl)cc1NS(=O)(=O)c1cccc(C(=O)NCC(c2ccco2)N(C)C)c1 (centres undefined)	60*	0%	-3	0	-43	-19
Cc1ccc(Cl)c(OCCCCN(C)Cc2ccccc2)c1	45*	0%	-4	-1	-27	-22
CN(C(=O)c1cncc(Br)c1)C1C2CC3CC(C2)CC1C3 (centres undefined)	4	-1%	5	0	-6	2
CSc1ccc(N/N=C(/C#N)S(=O)(=O)C(C)(C)C)cc1	-2	0%	-1	1	-10	19
CC1(C(=O)NNC(=O)c2cccc([N+](=O)[O-])c2)CC1(Br)Br (centres undefined)	2	0%	2	0	-4	-4
